# Active and inactive are the calls of the source. The rule behind the calls is not given here.
# Biological target: Histone deacetylase 1 (Homo sapiens) (UniProt Q13547)
# Experiment: recombinant HDAC1 deacetylase inhibitors – biochemical, HDAC isoform panel, selectivity assay for E-cadherin restoration project, profiling panel (AID 651918)
# Histone deacetylase 1 (Homo sapiens), sequence (Q13547 whole entry, looked up, canonical isoform): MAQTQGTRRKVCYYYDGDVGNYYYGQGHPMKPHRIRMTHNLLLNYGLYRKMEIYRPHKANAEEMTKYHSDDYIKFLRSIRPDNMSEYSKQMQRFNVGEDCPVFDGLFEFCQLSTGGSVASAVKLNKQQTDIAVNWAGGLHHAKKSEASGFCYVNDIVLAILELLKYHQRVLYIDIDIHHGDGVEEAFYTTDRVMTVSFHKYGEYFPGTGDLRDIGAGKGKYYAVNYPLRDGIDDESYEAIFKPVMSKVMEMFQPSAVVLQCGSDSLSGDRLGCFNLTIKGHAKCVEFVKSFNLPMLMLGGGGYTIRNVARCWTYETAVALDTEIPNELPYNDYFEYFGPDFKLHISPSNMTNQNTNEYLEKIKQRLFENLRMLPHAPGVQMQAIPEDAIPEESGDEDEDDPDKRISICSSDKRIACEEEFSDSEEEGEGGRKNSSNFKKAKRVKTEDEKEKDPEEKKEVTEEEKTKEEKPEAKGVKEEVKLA
smiles,measurement,value
O=C(NCCCNC(=O)c1ccc[nH]c1=O)c1cc(-c2ccccc2)on1,outcome,inactive
